In PubChem BioAssay AID488896 (Broad Institute, 2010):
Screen size: about 320,000 compounds; about 3,100 (0.97%) were called active. The sample holds actives, similar compounds and a random draw of the others, so the mix is not that of the screen.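 Rule for the calls: active = mean replicate inhibition of at least 70% and a set share of replicates each scoring 70 or more; inconclusive = meets just one of the two criteria; inactive = fails both criteria.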

Molecular target: Scavenger receptor class B member 1 (Mus musculus) (UniProt Q61009)
Assay: mouse SR-BI DiI-HDL uptake blockers – ldlA[mSR-BI] cells, fluorescence, single point, primary screen (AID 488896);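 note: 0% = median of neutral control wells and 100% = median of positive control wells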
Settings: ldlA[mSR-BI] CHO cells, 3 h, at 12.5 µM, stronger effect = higher value

Scavenger receptor class B member 1 (Mus musculus), sequence (Q61009 whole entry, looked up): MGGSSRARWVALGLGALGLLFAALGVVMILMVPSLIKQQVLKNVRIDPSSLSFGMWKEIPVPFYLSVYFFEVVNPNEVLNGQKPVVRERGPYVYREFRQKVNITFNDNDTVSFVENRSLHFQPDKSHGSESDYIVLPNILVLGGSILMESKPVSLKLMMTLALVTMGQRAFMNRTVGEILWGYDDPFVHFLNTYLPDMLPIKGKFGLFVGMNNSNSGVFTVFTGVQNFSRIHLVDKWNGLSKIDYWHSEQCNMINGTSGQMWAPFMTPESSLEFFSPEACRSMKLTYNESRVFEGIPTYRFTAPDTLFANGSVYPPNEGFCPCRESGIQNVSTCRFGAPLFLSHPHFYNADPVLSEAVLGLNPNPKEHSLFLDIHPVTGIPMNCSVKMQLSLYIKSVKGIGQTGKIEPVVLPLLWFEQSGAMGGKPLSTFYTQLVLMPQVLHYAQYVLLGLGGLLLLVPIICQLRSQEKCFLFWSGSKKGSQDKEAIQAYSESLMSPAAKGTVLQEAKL

inhibition, inactive:
CCOc1cc(NC(=S)NCc2ccco2)c(OCC)cc1NC(=O)c1ccco1 43.4%, COc1ccc(S(=O)(=O)N2CCC(C(=O)OCC(=O)c3ccccc3)CC2)cc1[N+](=O)[O-] -14.3%, CCN(CC(=O)Nc1c(F)cccc1F)C(=O)Cc1cccs1 9.34%, O=C(Cc1ccc(S(=O)(=O)N2CCOCC2)s1)Nc1ccc(Br)c(C(F)(F)F)c1 -43.4%, FC(F)(F)c1ccc(-c2cccc3c2C2CC3CCN2Cc2ccccc2)cc1 (stereo not given) -20.1%, O=C(Cc1ccc(NC(=O)C2CCCN(C(=O)C3CCCCC3)C2)cc1)Nc1cccc(C(=O)N2CCCCC2)c1 (stereo not given) 43.2%, N#CC1(Nc2ccc(-c3ccc(Cl)cc3)cc2)CCCC1 5.44%, CCCCN(C)CCC(=O)Nc1ccc(Cl)cc1 -5.92%, CC(=O)Nc1ccc(-c2csc(NC=C3C(=O)OC(C)(C)OC3=O)n2)cc1 4.07%, O=C(Nc1ccc(C(F)(F)F)cc1)c1cccc(-n2cnnn2)c1 9.16%, CCOc1ccc(-c2nnn(CC(=O)N3CCN(c4ccc(F)cc4)CC3)n2)cc1OCC 48.2%, CC(C)c1ccc(C=NNc2ccc([N+](=O)[O-])cn2)cc1 -2.92%, COc1cc(C(=O)NCC2(c3ccccc3)CCCC2)ccc1OC(C)C 3.63%, Cc1cc(NC(=O)c2cc3ccccc3o2)no1 -18.7%, NC(=O)C1CCN(C(=O)c2cc(S(=O)(=O)N3CCN(c4ccccc4)CC3)ccc2Cl)CC1 -3.45%, CCC(=O)Nc1nc(C)c(C(=O)Nc2cccc(Cl)c2)s1 49.6%, Cc1nc(-c2ccc(F)cc2)c(CC(=O)N(C)CC(=O)Nc2c(C)cccc2C)s1 -10.6%, COc1cc(OC)cc(-c2sc3ccc(OC)cc3c2-c2ccc3cc[nH]c3c2)c1 58.8%, CC1(C)Cc2cccc(OCC(=O)NCc3ccccc3)c2O1 3.02%, CCCCCCCCNS(=O)(=O)CCNC1CCCCC1 -5.35%, COc1ccc2sc(-c3ccc(S(C)(=O)=O)cc3)c(-c3ccc(C(N)=O)cc3)c2c1 54.1%, O=C(O)c1ccc(/C=N/NC(=O)c2ccc(Br)cc2)cc1 -48.4%, NS(=O)(=O)c1cccc(NC(=O)CSc2nc3ccccc3n2-c2ccccc2)c1 23.7%, Cc1ccc(S(=O)(=O)c2cc3c(=O)n4cccc(C)c4nc3n(CCc3ccccc3)c2=N)cc1C -25.8%, CC(=O)Nc1ccc(NC(=O)COc2ccccc2C(=O)Nc2cccc(Cl)c2Cl)cc1 63.3%, CCCOC(=O)c1[nH]c2c(c1C)C(=O)CC(c1cccs1)C2 (stereo not given) 59.1%, NC1=NOC(=O)C1C1CCCCC1 (stereo not given) -14.7%, COc1ccc2nc(NC(=O)c3ccc(Br)s3)sc2c1 55.7%, O=C(Nc1ccccc1Cl)c1ccccc1S(=O)(=O)c1ccccc1[N+](=O)[O-] 4.02%, COc1ccc2[nH]c3c(c2c1)CCN1C(=O)C(CC(=O)NCCc2ccccn2)C[C@H](C(=O)N2CCOCC2)[C@@]31C (stereo not given in full) -24.1%, O=C(CSc1nnc(N2CCOCC2)n1-c1cccc(F)c1)N1CCN(c2ccccn2)CC1 0.884%, Cc1cccc(NC(=O)c2cc([N+](=O)[O-])ccc2N2CCN(C)CC2)c1 13.3%, CCCCN(C(=O)CSCc1ccc(C)cc1)c1c(N)n(Cc2ccccc2)c(=O)[nH]c1=O 7.84%, COc1ccc2nc(N3C(=O)C(O)=C(C(=O)c4ccco4)C3c3ccco3)sc2c1 (stereo not given) -2.11%, O=C(NCC1CCCO1)c1cc2c([nH]c3ccccc32)c(-c2ccc(F)cc2)n1 (stereo not given) 64.1%, CCOC(=O)C1(O)CC(C)=NN1C(=O)c1cccc(Br)c1 (stereo not given) 5.6%, CCOC(=O)N1CCN(CC(=O)Nc2ccc(F)cc2)CC1 -2.83%, Cn1cc(C2OC(=O)c3ccccc32)c2ccccc21 (stereo not given) 3.47%, COc1ccccc1NC(=O)c1ccc(C)s1 18%, COCC(=O)N(C)[C@H]1C[C@H]2c3cc(Oc4ccccc4C)ccc3CCN2C(=O)[C@H]1[C@H](C)O 5.04%, CN1C(c2ccc(F)cc2)=CS/C1=C(/C#N)c1nnc2n1-c1ccccc1SC2 32.2%, NC(=O)C1(N2CCCCC2)CCN(C(=S)Nc2ccc(Cl)cc2)CC1 -24.6%, O=C1NCC(Nc2ccccc2)C(=O)N1 (stereo not given) -24.4%, N#CC1=C(N)Oc2cc(N)ccc2C1c1ccccc1 (stereo not given) -23.9%, CCOc1ccc(NC(=O)Nc2cc(C)ccc2OC)cc1 10.4%, CN(C)c1ccc(C2N(C)C(=O)c3ccccc3N2C)cc1 (stereo not given) -4.86%, COc1ccc(NC(=S)NCC2CCN(c3ccc(OC)cc3)C2)cc1 (stereo not given) 27.5%, COc1ccc(/C=C2/C(=O)N(c3ccccc3)N=C2C)c(OC)c1 30.7%, S=C(Nc1ccccc1)Nc1ccc2ccccc2c1 9.12%, COc1ccc(Cn2cc(CN3CCS(=O)(=O)N(Cc4ccc(-c5cccc(Cl)c5)cc4)C(C)C3=O)nn2)cc1 (stereo not given) 34.7%, CCCCC(=O)NC(c1ccc(OC)c(OC)c1)c1ccc2cccnc2c1O (stereo not given) 3.38%, C=CCNC(=O)c1cc(-c2ccccc2O)on1 44.1%, Cc1cc([N+](=O)[O-])ccc1NS(=O)(=O)c1ccccc1 -11.2%, O=C1COc2c1ccc(O)c2O -17.3%, COC(=O)c1nc2n(n1)C(c1ccc([N+](=O)[O-])cc1)C(C(=O)Nc1ccc(Cl)cc1)=C(C)N2 (stereo not given) -8.37%, CN(CCNC(=O)c1cc2c(-c3ccccc3F)nn(C)c2s1)C1CCCCC1 42%, O=C(O)c1ccc(Cn2cnc3c(=S)nc[nH]c32)cc1 -20.4%, O=C1CC(c2ccccc2)C(=O)N2C(=O)CC(c3ccccc3)C(=O)N12 (stereo not given) -16.5%, O=C(COC(=O)c1cc(S(=O)(=O)N2CCCCC2)ccc1Cl)NCc1ccco1 17.2%, Cc1ccc(C(=O)Nc2ccc3c(c2)OCCO3)cc1S(=O)(=O)N1CCOCC1 50.5%, Cn1cc(C(=O)c2ccc(Cl)cc2Cl)cc1C(=O)NN 25.2%, N#C/C(=C\c1ccccc1C(F)(F)F)C(=O)Nc1ccccc1F -32.2%, NC(=O)C1(Nc2ccccc2Cl)CCCC1 -5.33%, O=C1CC(C(=O)O)NC(=S)N1 (stereo not given) -3.49%, COc1ccc2c(c1)C(=O)CC(c1ccccc1)O2 (stereo not given) 17.3%, C[C@H](O)[C@@H]1C(=O)N2CCc3ccc(N4CCOCC4)cc3[C@@H]2C[C@@H]1N(C)C(=O)C(C)(C)C -2.83%, CC1=CC(C)(C)N(C(=O)CSc2nccn2C)c2cc(C)ccc21 -2.67%, COc1cc(/C=C/c2ccc(/C=C/c3cc(OC)c(OC)c(OC)c3)cc2)cc(OC)c1OC 51.2%, Cc1ccc(SCc2c(C(=O)N/N=C/c3cccnc3)nnn2-c2nonc2N)cc1 -5.04%, COc1ccc(NC(=S)NCCN2CCC(C)CC2)cc1 1.02%, COc1ccc2sc(-c3ccc(S(C)(=O)=O)cc3)c(C#Cc3cncn3C)c2c1 13.9%, CC(C)Sc1nc(N)nc2c1ncn2C1OC(CO)C(O)C1O (stereo not given) -12.5%, Nc1cc2c(cc1Br)-c1ccc(F)cc1C2=O 22.3%

inhibition, active:
CC(=O)c1ccc(N=C2SCCCN2C(=O)C2CCCCC2)cc1 78.7%, COc1ccc(OC)c(Nc2nc(-c3ccc(O)c(O)c3)cs2)c1 108%, COC(=O)c1cc(Oc2ccc(S(=O)(=O)N3CCOCC3)cc2[N+](=O)[O-])cc(C(=O)OC)c1 70.8%, Cc1c(NC(=O)c2cc(-c3ccc(Cl)s3)nc3ccccc23)c(=O)n(-c2ccccc2)n1C 95.8%, CN(C(=O)c1cccc(NC(=O)Cc2ccc(NC(=O)C3CCCN(C(=O)C4CCCC4)C3)cc2)c1)C1CCC1 (stereo not given) 86.9%, Cc1ccc(OCC(=O)Nc2ccc(N3CCN(C(=O)c4ccco4)CC3)cc2)c(C)c1 78%, CN(C)c1ccc(Nc2c3c4c(cccc4n(C)c2=O)C(=O)c2ccccc2-3)cc1 99.9%, CCCCC(=O)Nc1nc(C)c(-c2csc(Nc3ccc(Cl)cc3)n2)s1 103%, Oc1c(Cl)cc(Cl)c(Cl)c1Cc1c(O)c(Cl)cc(Cl)c1Cl 78.2%, CC1=CC(C)(C)N(C(=O)CSc2nnc(-c3ccccc3)o2)c2ccc(C)cc21 73.5%, CCc1ccc2c(c1)C1(NN=C(c3ccccc3)S1)C(=O)N2 (stereo not given) 115%, C=CCNC(=O)c1sc(SC)cc1-c1ccc(Cl)cc1 73.9%, C=CCCC(=O)Nc1nc(C)c(-c2csc(Nc3ccc(Cl)cc3)n2)s1 104%, CC(C)OCCCNC(=O)c1ccc(C2SCC(=O)N2Cc2ccco2)cc1 (stereo not given) 75.6%, CCOc1ccc(NC(=O)CN(C)C(=O)Cc2sc(C)nc2-c2ccc(F)cc2)cc1OCC 73.5%, CC[C@@H]1Cc2cc(O)ccc2C2=C1c1ccc(O)cc1C[C@H]2CC 76.1%, CCCCCCC(=O)Nc1nc(C)c(-c2csc(Nc3cccc(OC)c3)n2)s1 87.2%
